Source: PubChem BioAssay
The list is not random: actives were taken first. Their share in the collection is about 5.9%.
GLP1R ag – activates the human GLP-1 receptor. P43220. HEK293 GLP-1R CRE-luciferase, luminescence, 4-6 h; cells express a hypersensitive GLP-1R form. Potency, µM (highest dose often 45.6 µM), for the others: top-dose activation, usual class: activators. hit rate 0.007% among 380,000. AID 624172; note: % of control where 0% means no effect
RORgamma inh – blocks mouse ROR gamma transcriptional activity; hit rate 5.4% among 310,000; Potency, µM (series often up to 53.6 µM), for the others: at the highest dose activity change, negative = inhibition, hits mostly inhibitors; P51450; Drosophila S2 Gal4-RORgamma UAS-luciferase reporter, 20 h; note: % is set by controls: 0 for no effect and ±100 for the full control effect; nearly all actives have a fitted effect of over 60% in size
Target sequence (P51450 whole entry, looked up, the tested form may be a part): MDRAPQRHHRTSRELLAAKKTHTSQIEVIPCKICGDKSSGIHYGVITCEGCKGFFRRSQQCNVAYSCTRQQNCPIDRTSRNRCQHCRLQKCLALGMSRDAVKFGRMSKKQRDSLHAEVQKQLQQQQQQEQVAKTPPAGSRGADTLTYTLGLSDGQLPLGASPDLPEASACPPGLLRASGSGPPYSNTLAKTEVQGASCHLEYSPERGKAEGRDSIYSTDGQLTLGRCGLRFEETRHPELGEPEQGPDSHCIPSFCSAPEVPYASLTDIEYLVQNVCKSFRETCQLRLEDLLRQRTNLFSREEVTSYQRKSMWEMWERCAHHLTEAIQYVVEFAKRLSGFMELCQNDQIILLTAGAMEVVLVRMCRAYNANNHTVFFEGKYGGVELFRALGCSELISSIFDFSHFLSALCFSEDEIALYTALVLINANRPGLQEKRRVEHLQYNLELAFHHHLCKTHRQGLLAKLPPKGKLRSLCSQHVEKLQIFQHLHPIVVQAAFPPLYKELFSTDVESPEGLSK
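Luminescence from a UAS-regulated Photinus luciferase reporter in stably transfected Drosophila Schneider cells is measured; decreased signal marks ROR gamma inhibition. Fusion expression is induced by 700 uM copper sulfate for 20 hr.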
Gal4-VP16 FLuc – counter-screen for ROR gamma inhibitors: Gal4-VP16 reporter; Drosophila S2 Gal4-VP16 UAS-luciferase, luminescence, 20 h; Potency, µM (highest dose often 53.6 µM), inactives show at the highest dose activity, negative = inhibition, most hits filed as inhibitors; hit rate 3.5% among 310,000; AID 2546;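 note: Gal4-VP16 expression switched on by copper sulfate through the metallothionein promoter; % is set by controls: 0 for no effect and ±100 for the full control effect; nearly all actives have a fitted effect of over 50% in size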
GLP-1R inv ag – acts as inverse agonist at human GLP-1 receptor. P43220. HEK293 GLP-1R CRE-luciferase, luminescence, 24 h; GLP-1R form is constitutively active. Potency, µM (top dose mostly 38.3 µM), for the others: at the top dose activity change, negative = inhibition, hits mostly inhibitors. hit rate 1.6% among 410,000; note: % is set by controls: 0 for no effect and ±100 for the full control effect; nearly all actives have a fitted effect of over 55% in size
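Inverse agonists were sought by their lowering of basal cAMP reporter luciferase output in HEK293 cells stably carrying constitutively active human GLP-1R, after 24 h compound treatment.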
GLP1R cytotox – cytotoxicity counter-screen for GLP-1 receptor inverse agonists; HEK293 cAMP-luciferase reporter cells, luminescence, 24 h; Potency, µM (series often up to 38.3 µM), inactives show top-dose activity change, negative = inhibition, usual class: inhibitors; hit rate 0.13% among 410,000; AID 624418;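 note: loss of luciferase light is scored as toxicity; % is set by controls: 0 for no effect and ±100 for the full control effect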
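Luminescence readout: signal drop marks cytotoxicity. Plated cells grew 12 h at 37 °C, 5% CO2, received 23 nL compound for 24 h, then got luciferase reagent, read after 12 min at RT.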
Starred values were filed as active, the others as inactive; ? = inconclusive; . = no result shown; [ ] = remark or other dose. Calls come from the whole dose curve; as a rule, active = well fitted curve in the direction sought with a large enough effect; inconclusive = small, poorly fitted or top-dose-only effect, or another doubt; inactive = no such curve, though single readings can be large; an effect the other way counts as inactive or inconclusive. Potency is the fitted concentration of half-maximal effect.

SMILES | GLP1R ag | RORgamma inh | Gal4-VP16 FLuc | GLP-1R inv ag | GLP1R cytotox
COc1cc2c(cc1OC)[C@@H]1C(=O)c3ccc4c(c3OC1CO2)CC(C(C)C)O4 (stereo partly specified) | . | 0.1µM* | 8.9µM* | . | .
COc1ccc([C@H]2C[C@@H](O)[C@H](n3cc(COC(=O)c4ccccc4)nn3)CN2CC2CCCCC2)cc1 | -1% | . | . | 11µM* | -29%
COc1cc2c(cc1OC)[C@@H]1C(=O)c3ccc(OC)c(CC=C(C)C)c3OC1CO2 (stereo partly specified) | . | 7.9µM* | 1.4µM* | . | .
COCCOCCO | 0%[96 µM] | . | . | . | .
CC1=CC(=O)c2c(O)cccc2C1=O | . | 14µM* | 13µM* | . | .
O=C(N/N=C/c1c(O)n(C2CCCCC2)c(=S)[nH]c1=O)c1ccccc1O | 5% | 4µM* | 3.2µM* | 9% | 5%
COc1ccc(C(=O)C(Cc2ccccc2)N(C)C)cc1 (stereo unspecified) | 21% | 8% | 1%[0.365 µM] | 5% | 1%
CC(C)[C@@]1(NC(=O)[C@H]2CC3c4cccc5[nH]cc(c45)C[C@H]3N(C)C2)O[C@@]2(O)C3CCCN3C(=O)[C@@H](Cc3ccccc3)N2C1=O (stereo partly specified) | 2% | 25%[10 µM] | -3% | . | .
Cc1cc(N2C(=O)CC(N3CCC(n4c(=O)[nH]c5ccccc54)CC3)C2=O)no1 (stereo unspecified) | -10% | 3.2µM* | -2% | 9% | -3%
Cn1cnc([N+](=O)[O-])c1Sc1ccc([N+](=O)[O-])cc1 | -1% | 11µM* | ? | ? | ?
CN1C(=O)CCS(=O)(=O)[C@H]1c1ccc(Cl)cc1 | . | ? | -4% | . | .
CCc1ccc(N2C(=O)NC(=O)/C(=C\C=C\c3ccco3)C2=O)cc1 | 0% | 22% | -5% | ? | ?
CNC(C)CC1CCCCC1 (stereo unspecified) | 9% | . | . | . | .
Cc1ccc(/C=C/C(=O)c2ccc(O)cc2)cc1 | -3% | 2µM* | 7.1µM* | ? | ?
CCCCCn1c(=O)c(C(=O)Nc2ccccc2N)c(O)c2ccccc21 | 1% | 2%[1.91 µM] | ? | 21% | 0%
CCOC(=O)CC(SP(=O)(OC)OC)C(=O)OCC (stereo unspecified) | . | 0% | -14% | . | .
N=C(N)c1c(O)n(C2CCCCC2)c(=O)n(C2CCCCC2)c1=O | -38% | ? | -2%[0.365 µM] | 4.5µM* | 11µM*
CC(=O)O[C@@H]1[C@@H](O)C2OC3C=C(C)C(=O)[C@@H](O)[C@]3(CO)C1(C)C21CO1 (stereo partly specified) | . | 0.63µM* | 0.11µM* | . | .
CN1C(=O)/C(=C\c2ccc(Br)s2)C(=O)NC1=S | 1% | ? | ? | 21% | -2%
CCN(CC)CCc1c[nH]c2ccccc12 | -6%[147 µM] | . | . | . | .
CC/C(=N\NC(=O)c1ccccc1O)c1c(O)n(C2CCCCC2)c(=O)[nH]c1=O | -5% | 2.5µM* | 8.9µM* | ? | 0%
N#CC(C#N)=NNc1cccc(Cl)c1 | . | 1.1µM* | 0.63µM* | . | .
O=C1C=CC(O)C2(CO)OC12 (stereo unspecified) | -2% | . | . | ? | ?
CCN(CC)C(=O)c1ccc(NC(=S)NC(=O)CCc2ccccc2)cc1 | -4% | ? | ? | ? | -13%
O=C1C=C(N2CCOCC2)c2ccccc2C1=O | -9% | 4µM* | 3.2µM* | ? | 11µM*
SMILES | GLP1R ag | RORgamma inh | Gal4-VP16 FLuc | GLP-1R inv ag | GLP1R cytotox
COc1ccc(-n2c(=S)[nH]c3ccc(C)cc3c2=O)cc1 | 0% | . | . | -10% | 1%
COc1ccc(C(=O)C(CN2CCOCC2)c2ccccc2)cc1 (stereo unspecified) | -15% | 13µM* | ? | 0% | ?
COc1ccc(-c2ccc3n2Cc2cnnn2-c2ccccc2-3)cc1 | -1% | . | . | 0% | -6%
C[C@@H](Cc1ccccc1)NCCC(c1ccccc1)c1ccccc1 | -5%[19.8 µM] | -10%[16.9 µM] | -5%[17 µM] | . | .
O=C(CSC1c2ccccc2-c2ccccc21)N/N=C/c1ccccc1O | 6% | 13µM* | 18µM* | 0% | 1%
C=C(C)C1CCC(C)=CC1c1c(O)cc(O)cc1CCCCC (stereo unspecified) | . | ? | -3% | . | .
CCN1C[C@@]2(COC)CCC(OC)[C@]34C5C[C@]6(O)[C@@H](OC)C[C@](OC(C)=O)(C([C@H](OC)C23)[C@H]14)C5[C@H]6OC(=O)c1ccc(OC)cc1 (stereo partly specified) | . | 0% | -11% | . | .
Cc1ccc(Nc2c(-c3ccccn3)nc3cc(C)ccn23)cc1 | 6% | 13µM* | ? | ? | ?
COc1cccc(OC)c1C(=O)NC(=S)N1CCN(c2ccc(C(F)(F)F)cc2[N+](=O)[O-])CC1 | -10% | 7.1µM* | 22µM* | ? | ?
COC(=O)C1=C(c2ccccc2OCc2ccccc2)C[C@@H]2CC[C@H]1N2C(=O)NCc1ccccc1 | -3% | . | . | ? | 2%
Cc1ccccc1NC(=O)C(=Cc1ccc(C(=O)O)cc1)C(=O)Nc1ccccc1C | -2% | 7.9µM* | ? | 6.3µM* | ?
COc1cccc2c1C(=O)c1c(O)c3c(c(O)c1C2=O)CC(O)(C(C)=NO)CC3OC1CC(N)C(O)C(C)O1 (stereo unspecified) | -5% | . | . | 10µM* | 11µM*
CCCCCN1C(C(=O)c2ccccc2)=C(NC(=O)c2ccc(OC)c(OC)c2)c2ccccc2S1(=O)=O | . | . | . | 10µM* | 84%
COc1ccc2c(c1)[C@@]13CCCCC1[C@@H](C2)N(C)CC3 (stereo partly specified) | . | 1% | 1% | . | .
O=C(c1ccc(Cl)cc1)C1CCCN(Cc2cccc3cnccc23)C1 (stereo unspecified) | 6% | ? | 35µM* | ? | 1%
O=C(NCCSc1c(-c2ccccc2)[nH]c2ccccc12)c1ccc(S(=O)(=O)N2CCOCC2)cc1 | . | . | . | ? | 1%
CCOC(=O)c1ncn2c1CN(C)C(=O)c1cc(N=[N+]=[N-])ccc1-2 | . | -7% | 2% | . | .
CNCC(=O)c1ccc(O)c(O)c1 | 14% | . | . | . | .
COc1ccc2c3c1OC1C(O)C=CC4[C@@H](C2)NCC[C@]314 (stereo partly specified) | -3%[96 µM] | . | . | . | .
COc1ccc(OC)c(-n2c(O)c(C=NCc3ccc4c(c3)OCO4)c(=O)[nH]c2=O)c1 | 7% | 12%[10 µM] | -4% | 5% | 1%
CCN(Cc1ccccc1)S(=O)(=O)c1ccc(C(=O)N(CCCN(C)C)c2nc3cc4c(cc3s2)OCCO4)cc1 | -11% | . | . | 13µM* | ?
Cc1ccc(-n2c(=S)[nH]c3ccccc3c2=O)cc1C | -5% | . | . | ? | -22%
